Screening results deposited in PubChem by National Center for Advancing Translational Sciences (NCATS).
The list is not random: actives were taken first. Their share in the collection is about 2.3%.
Abeta rescue: compounds reversing amyloid beta toxicity in yeast | Potency, µM (highest dose often 46.1 µM), usual class: activators | 410,000 compounds, 0.063% hits | yeast expressing A-beta42, growth rescue, OD600, 48 h; response scale: 0% DMSO, 100% iron-clioquinol control; further: nearly all actives have a fitted effect of over 55% in size
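Growth rescue measured by 600 nm absorbance after 48 h yeast culture at 30 C with compound. Values normalized between DMSO and an equimolar ferric chloride plus clioquinol control.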
uPA generation: cell surface uPA generation inhibition; Potency, µM (highest dose often 38.3 µM), usual class: inhibitors; 330,000 compounds, 0.31% hits; AID 540303; cell surface uPA generation assay, qHTS; active means well fitted inhibition curve with a large enough effect; inconclusive means small, poorly fitted or top-dose-only effect; inactive means no such curve, though single readings can be large or run the other way; tested in mouse RAW 264.7 cells; further: nearly all actives have a fitted effect of over 55% in size
BCR signal inh: inhibitors of chronic active B-cell receptor signaling; AID 493014; ABC-DLBCL IkBa-CBG/CBR reporter, luminescence ratio, 4 h; 340,000 compounds, 0.05% hits; Potency, µM (series often up to 46.1 µM), actives largely listed as inhibitors; active means well fitted inhibition curve with a large enough effect in the signal ratio, with a control signal flat, not every such curve was filed as active; inconclusive means small, poorly fitted or top-dose-only effect, or effect the other way, or a change in a side signal; the % refers to the signal ratio
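Concentration-response series (up to 46 uM) were applied to TMD8 dual-reporter cells for 4 h at 37C with doxycycline. Green/red ratio, after filter-overlap correction, defined %Activity; red signal alone was normalised to basal cells and zero luminescence.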
FUS yeast rescue: rescues growth of FUS-expressing yeast. S. cerevisiae FUS-expressing, growth rescue, OD600, 24 h. 390,000 compounds, 0.24% hits. Potency, µM (highest dose often 76.6 µM), usual class: activators. AID 1347120; further: nearly all actives have a fitted effect of over 55% in size
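Restored growth of FUS-toxic S. cerevisiae, read as 600 nm absorbance after 24 h at 30C in galactose medium (starting OD 0.005). Controls CP55940 and DMSO.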
TDP-43 yeast inh: inhibitors of TDP-43 toxicity in yeast; TDP-43 expressing yeast growth rescue, BacTiter-Glo, 24 h; 410,000 compounds, 1.8% hits; Potency, µM (top dose mostly 46.1 µM), actives largely listed as activators; further: nearly all actives have a fitted effect of over 50% in size
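Growth rescue of TDP-43-toxic yeast measured as ATP luminescence (BacTiter-Glo). Cells grown to mid-log in raffinose, induced in galactose at OD600=0.02, exposed to compound 24 hr at 30 deg C.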
aSyn rescue: rescues yeast growth from alpha-synuclein toxicity; Yeast expressing alpha-synuclein, growth rescue, BacTiter-Glo, 24 h; Potency, µM (doses to about 46.1 µM), actives largely listed as activators; 370,000 compounds, 0.14% hits; AID 652106; further: nearly all actives have a fitted effect of over 65% in size
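Galactose-induced alpha-syn yeast (OD600=0.02, raffinose-pregrown) + pinned cpd, 24 hr, 30 deg C; growth by BacTiter-Glo luminescence. Growth restoration scores as activation.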
Numbers stand for hits; n = inactive; u = inconclusive; x = no result given; [ ] = another dose, or the depositor's remark. Unless noted, the call rests on the fitted dose curve; in most records, active means well fitted curve in the direction sought with a large enough effect; inconclusive means small, poorly fitted or top-dose-only effect, or another doubt; inactive means no such curve, though single readings can be large; an effect the other way counts as inactive or inconclusive.

SMILES	Abeta rescue	uPA generation	BCR signal inh	FUS yeast rescue	TDP-43 yeast inh	aSyn rescue
COc1ccc(NC(=O)CN(C)C(=O)c2cc3c(cc2Cl)N2CCCCCC2=NS3(=O)=O)cc1	n	n	n	n	n	n
Cc1ccc(-c2nc(C)c(CCNC(=O)c3cccs3)s2)cc1	n	x	x	n	16µM	n
O=C(O)c1cccc(S(=O)(=O)NCC2CCCO2)c1 (stereo unspecified)	n	n	n	n	n	n
COc1ccc(/C=C/c2cnccn2)cc1OC	x	x	x	x	x	n
COC(=O)c1ccc(/C=C/C(=O)O)cc1	n	n	n	n	35.5µM	n
O=C(NCCc1ccccc1)C1C(=O)Nc2ccccc2C(=O)N1C1CCCCC1 (stereo unspecified)	n	x	x	n	u	13µM
O=C(NCc1ccccc1Cl)c1cnc2n(c1=O)CCS2	n	n	u	n	u	n
S=C(NCCCc1ccccc1)Nc1ccccc1	20µM	n	u	n	n	n
COC(=O)c1[nH]c(=O)c2ccccc2c1OCc1ccccc1	n	n	n	n	n	n
CCc1ccccc1Oc1nc(NC(C)C)nc2ccsc12	n	x	x	n	20µM	n
CC(C)NC(=O)c1cc(C2CCCCN2C(=O)OCCF)on1 (stereo unspecified)	n	x	x	n	n	n
CCSC1=NC2(CCCCC2)Nc2sc3c(c21)CCCC3	n	n	n	35µM	n	n
CN(C)S(=O)(=O)c1ccc(Cl)c(NC(=O)CN2C(=O)NC(C)(C3CC3)C2=O)c1 (stereo unspecified)	n	5.62µM	n	n	n	n
COc1ccc(CN2C(=O)c3cccnc3C2=O)cc1S(=O)(=O)N1CC(C)CC(C)C1 (stereo unspecified)	n	n	n	n	n	n
NCC1CCN(c2nc3ccccc3c3c2CCCC3)CC1	n	n	x	x	n	n
Cc1ccccc1-n1c(-c2csc(C)c2C)n[nH]c1=S	4.5µM	n	u	n	u	n
CN1C(=O)C2(Nc3ccccc3-c3nc4ccccc4n32)c2ccccc21 (stereo unspecified)	n	n	u	50.1µM	n	n
CCOC(=O)C(NC(=O)Nc1ccc(F)cc1)(OCC)C(F)(F)F (stereo unspecified)	n[9.22 µM]	n	n	n	n	n
Cc1c(NC(=O)c2cnn3c2NC(c2ccc(Br)cc2)CC3C(F)(F)F)c(=O)n(-c2ccccc2)n1C (stereo unspecified)	n	n	n	u	n	n
CCOc1ccc(Nc2nc3cc(S(=O)(=O)N(CC)CC)ccc3o2)cc1	n	n	n	n	n	n
Cc1c(NC(=O)COC(=O)c2c3c(nc4ccccc24)CCCC3)c(=O)n(-c2ccccc2)n1C	n	n	n	n	n	n
C[C@H]1NC(=O)[C@@]2(C)[C@@H](c3ccccc3)[C@H]3COc4ccccc4[C@@H]3N2C1=O	n	n	n	n	n	n
C/C(=N\Nc1nc(C)cc(-c2ccccc2)n1)c1ccc(O)cc1	n	10µM	n	n	n	n
Cc1cc2nn(-c3ccccc3)nc2cc1NC(=O)c1cccs1	n	n	n	n	n	n
Cc1ccc(C2Nc3cccc4cccc(c34)N2)s1	n	n	n	x	10µM	n
SMILES	Abeta rescue	uPA generation	BCR signal inh	FUS yeast rescue	TDP-43 yeast inh	aSyn rescue
O=C(NC1CC1)C1=C[C@H](c2csc3ccccc23)C[C@H](OCc2ccc(CO)cc2)O1	n	n	u	n	u	n
COC(=O)c1ccc(Cn2c(SCC(=O)NCc3ccccc3)nc3ccccc32)cc1	n	x	x	u	35µM	x
N#CC1=C2SCN(Cc3ccco3)CN2C(=O)CC1c1ccccc1F (stereo unspecified)	n	x	n	n	n	n
COC(=O)C1=C(C)NC(C)=C(C(=O)OC)C1c1ccc(N(C)C)cc1	n	x	21µM	n	n	n
CC(C)CC(C(=O)OCC(=O)Nc1cccc(Cl)c1)N1C(=O)C2CC=CCC2C1=O (stereo unspecified)	n	n	n	x	35µM	n
Nc1nc(F)nc2c1ncn2[C@@H]1O[C@H](COP(=O)(O)O)[C@@H](O)[C@@H]1O	x	x	x	n	x	x
COc1cc(CN2C(=O)C(C)ON=C2c2ncccc2C)cc(OC)c1 (stereo unspecified)	n	x	x	n	n	n
COc1ccc(N2C(=O)NC(=O)C2=O)cc1	n	n	n	n	n	n
CC(C)(C)S(=O)N1Cc2cc(C(=O)NCC(F)(F)F)nc(-c3cccc(-c4cccc(F)c4)c3)c2[C@@H]1CCO (stereo partly specified)	n	x	x	22.4µM	n	n
Cc1ccc(/C=C/C(=O)OCn2nnc3ccccc3c2=O)o1	n	n	n	n	18µM	u
CCc1ccc(CNC(=O)CN2CCSc3ccccc32)cc1	u	x	x	n	25µM	n
COc1ccc(CNC(=O)COc2cc(O)c3c(c2)OC(C)(C)CC3=O)cc1	n	n	n	n	11µM	n
C/C(=N\Nc1nc(C)cc(-c2ccccc2)n1)c1cccc(N)c1	n	10µM	u	n	n	n
COCCCC1CCN(C(=O)c2cc(COc3cc(C)ccc3C)on2)CC1	n	n	n	u	28µM	n
COC(=O)c1sccc1Oc1c(Cl)cccc1[N+](=O)[O-]	n	n	n	n	20µM	n
Cc1ccc(-n2c(=S)sc3c(=O)n(-c4ccccc4C)c(SCC(=O)O)nc32)cc1C	n	n	n	u	n	n
Cc1ccc(-c2ccc(C(=O)Nc3ccccc3)o2)c2ccccc12	n	n	u	n	n	n
CC1Cc2cc(S(=O)(=O)NCCc3ccc(Cl)cc3)ccc2N1C(=O)C1CCC1 (stereo unspecified)	u	x	x	n	18µM	x
Cc1ccc2c(c1)-c1onc(C(=O)N3CCN(c4cccc(C)c4C)CC3)c1CO2	n	x	x	n	n	n
C=CC(N)CCC(=O)O (stereo unspecified)	x	x	x	x	x	n
CCSc1ccc([C@@H]2[C@@H]3C(=O)N(CC)C(=O)[C@@H]3[C@]3(C(=O)OC)CCCCN23)cc1	n	n	n	n	25.1µM	n
COc1cc(C(=O)Nc2ccc(-c3nc4cc(C)c(C)cc4o3)cc2)cc(OC)c1OC	n	x	x	n	u	x
COC(=O)c1sccc1NC(=O)Nc1cc(OC)ccc1OC	n	n	u	n	17.8µM	n
COc1ccc(-c2csc(CCn3nc(C)cc3C)n2)cc1	n	n	n	n	17.8µM	n
Cc1ccc(-c2c3c(nc4sc(C(N)=O)c(N)c24)CCCC3)o1	n	n	u	x	n	n
CCOc1ccc(C2C(C(=O)Nc3ccccc3)=C(C)Nc3nc(-c4ccccc4Cl)nn32)cc1OC (stereo unspecified)	n	x	x	32µM	n	x
